High-throughput results from PubChem BioAssay.
Dyrk1A ADPGlo = inhibitors of rat Dyrk1A kinase; ADP-Glo luminescence, NFATc1 peptide; inhibition, % at 12.5 µM; 310,000 tested, 0.43% active; in the data active means inhibition above about 50%;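 further: plate controls were vehicle with enzyme for no effect and no enzyme for full effect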
SMARCA2 act = activators of SMARCA2 function; MG213 cells, MMTV-luciferase reporter, dexamethasone, overnight; activation, % at 9.1 µM; 370,000 tested, 1% active; AID 652017; in the data active means activation above about 7.8%;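 further: 0% = vehicle wells and 100% = reference activator wells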
CDK5 p35 inh = inhibitors of human CDK5/p35 kinase; Recombinant CDK5/p35, ADP-Glo luminescence, 60 min; inhibition, % at 10 µM; 330,000 tested, 0.01% active; AID 488839;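 active means highest replicate inhibition of at least 50% and at least 75% of replicates reaching 50%; inconclusive means only one of the two criteria met; inactive means both criteria failed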;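 further: plate controls were DMSO neutral control for no effect and GW8510 at 10 µM for full effect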
Rtt109 Vps75 = inhibitors of Candida albicans Rtt109/Vps75 histone acetyltransferase. Q5AAJ8. purified Rtt109/Vps75, ThioGlo CoA-SH fluorescence, 4 h. inhibition, % at 34.9 µM. 330,000 tested, 0.16% active;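 active means inhibition of at least 50% in every replicate; inconclusive means best replicate reaches 50% inhibition but some replicates fall short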
Target sequence (Q5AAJ8 whole entry, looked up): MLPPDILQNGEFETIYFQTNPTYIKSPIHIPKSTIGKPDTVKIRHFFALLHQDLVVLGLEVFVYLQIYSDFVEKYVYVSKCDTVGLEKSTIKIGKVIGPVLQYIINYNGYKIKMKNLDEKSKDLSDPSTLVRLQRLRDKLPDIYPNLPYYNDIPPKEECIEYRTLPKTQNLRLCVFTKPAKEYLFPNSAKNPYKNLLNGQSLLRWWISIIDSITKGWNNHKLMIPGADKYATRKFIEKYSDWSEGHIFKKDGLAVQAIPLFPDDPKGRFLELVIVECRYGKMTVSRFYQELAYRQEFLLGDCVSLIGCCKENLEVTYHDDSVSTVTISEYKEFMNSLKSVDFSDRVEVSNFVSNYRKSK
dFosB act-1 = activators of mouse delta FosB homodimer; P13346; purified delta FosB, TAMRA-CDK5 oligo fluorescence polarization; percent of positive-control signal above neutral wells; activation, % at 25 µM; 340,000 tested, 0.99% active; AID 493131;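 active means mean activation above about 17%, with every replicate also reaching it, limit read from the data, passing the limit was not always enough; inconclusive means only one of the two conditions met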
esBAF inh = blocks esBAF chromatin remodeling in mouse ES cells; 350,000 tested, 2% active; reporter increase, % at 12.5 µM; Bmi1-luciferase knock-in reporter, 24 h; 100% = twice the neutral-well signal; in the data active means activation above about 40%; inconclusive means no clear call, values can overlap the other calls;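 further: 0% = median of the plate's neutral control wells and 100% = double that signal; a rise in the Bmi1 reporter signal indicates esBAF inhibition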
dFosB act-2 = enhances mouse delta FosB homodimer binding to DNA | purified delta FosB, TAMRA-CDK5 oligo fluorescence polarization; normalised: neutral wells 0, positive control 100 | 2,400 tested, under 10 active | activation, % at 24.9 µM | shares compounds with dFosB act-1;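 active means highest replicate activation at or above 34% and every replicate reaching that threshold; inconclusive means meets only one of the two criteria; inactive means meets neither criterion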;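 further: higher polarization means more probe DNA bound by delta FosB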
Starred values were filed as active, the others as inactive; ? = inconclusive; nt = no result shown. An excerpt weighted towards active compounds, which were near 3.2% of everything screened.

SMILES	Dyrk1A ADPGlo	SMARCA2 act	CDK5 p35 inh	Rtt109 Vps75	dFosB act-1	esBAF inh	dFosB act-2
CCc1ccc(NC(=O)C2CCCN(S(=O)(=O)c3ccc4[nH]c(=O)ccc4c3)C2)cc1 (centres undefined)	-3	-2	0	0	29*	10	-1
Cc1ccc(NC(=O)Nc2nc3ccc(S(C)(=O)=O)cc3s2)cc1	0	1	1	-3	?	5	nt
COc1ccc(/C=C(\C#N)C(=O)OCC(=O)NCc2ccccc2Cl)cc1	6	-4	-1	1	2	nt	nt
CCc1c(C)c(C#N)c2nc3ccccc3n2c1NCCN(C)C	9	2	-2	3	21*	13	-2
CCOC(=O)N1CCN(S(=O)(=O)c2ccc(C(=O)Nc3nc4ccccc4s3)cc2)CC1	-7	-2	1	-8	23*	-1	0
Cc1ccc(/C(N)=N/OC(=O)Cc2ccccc2)cc1	1	5	0	4	7	nt	nt
c1ccc(CCc2ccccc2-c2nc(-c3cccnc3)no2)cc1	5	-2	-1	0	2	-4	nt
COc1ccc(CN(C)C[C@@H]2OCCCC[C@H](C)Oc3ccc(NC(=O)Nc4ccc5c(c4)OCO5)cc3C(=O)N([C@H](C)CO)C[C@@H]2C)cc1	nt	nt	nt	nt	nt	-1	nt
C/C(=N\NC(=O)c1ccoc1C)c1ccccc1	nt	4	nt	nt	nt	nt	nt
O=C(COC(=O)/C=C/c1cc(Br)ccc1F)Nc1ccc2[nH]c(=O)[nH]c2c1	12	1	-2	8	41*	-6	1
Cc1ccc(OCc2cc(C(=O)N3CCCCCCC3)no2)cc1C	-2	6	-2	3	-4	32	nt
CCCCn1c(SCC(=O)NCc2ccco2)nc2ccccc2c1=O	3	-3	0	-3	18*	0	5
Cc1csc(NC(=O)c2cc3c(s2)-c2ccccc2OC3)n1	3	-2	-1	-22	35*	86*	-2
Cc1noc(C)c1NC(=O)N(C)C[C@@H]1Oc2c(NS(=O)(=O)c3ccc(Cl)cc3)cccc2C(=O)N([C@H](C)CO)C[C@H]1C	nt	nt	nt	nt	nt	0	nt
O=c1nc(Nc2ccc(OCc3ccccc3)cc2)sc2ncccc12	-1	0	0	-11	20*	6	-1
O=C(Nc1ccc(N2CCOCC2)cc1)c1cc(-c2ccncc2)nc2ccccc12	0	-2	1	-9	-5	nt	nt
Cn1cc(/C=C(\C#N)C(=O)Nc2cccc([N+](=O)[O-])c2)c2ccccc21	-5	-2	0	0	45*	-11	4
COC(=O)c1ccc(NC(=O)CN2C(=O)NC3(CCC(C)CC3)C2=O)cc1 (centres undefined)	nt	4	0	-9	18*	-3	3
C[C@@H]1CN([C@@H](C)CO)S(=O)(=O)c2ccc(C#Cc3ccc(F)cc3)cc2O[C@@H]1CN(C)C(=O)NC1CCCC1	nt	nt	nt	nt	nt	-1	nt
CCNC(=S)N1CCc2cc(OC)c(OC)cc2C1COc1ccc(OC)cc1 (centres undefined)	7	0	1	-6	-8	nt	nt
Cc1cc(NC(=O)c2cc(-c3cccs3)on2)no1	-13	nt	1	4	-2	nt	nt
CN(C(=O)COC(=O)/C=C/c1ccc2c(c1)OCO2)c1c(N)n(Cc2ccccc2)c(=O)[nH]c1=O	11	1	-4	5	53*	-2	1
O=C(CNC(=O)c1ccc(-c2ccccc2)cc1)Nc1ccc(S(=O)(=O)Nc2ncccn2)cc1	-4	-3	0	-14	25*	-3	4
COc1ccc(CNC(=O)C2CCN(c3nnc(N4CCCC4=O)s3)CC2)cc1	0	3	0	-14	-5	1	nt
C[C@@H]1CN([C@@H](C)CO)C(=O)CCCn2nncc2CO[C@@H]1CN(C)Cc1ccncc1	nt	nt	nt	nt	nt	3	nt
SMILES	Dyrk1A ADPGlo	SMARCA2 act	CDK5 p35 inh	Rtt109 Vps75	dFosB act-1	esBAF inh	dFosB act-2
Cc1ccc(NC(=O)CCC(=O)c2ccccc2)cc1	nt	1	1	-12	0	-5	nt
C[C@H]1CN([C@@H](C)CO)C(=O)Cc2cc(NC(=O)CCCCCC(=O)Nc3ccccc3N)ccc2O[C@@H]1CN(C)Cc1ccccc1	nt	nt	nt	nt	nt	2	nt
C[C@@H]1CN([C@@H](C)CO)S(=O)(=O)c2ccc(C3=CCCC3)cc2O[C@@H]1CN(C)C(=O)c1cccnc1	nt	nt	nt	nt	nt	-3	nt
CO[C@H]1CC[C@@H]2CCN(C)C(=O)CCCN(C)C(=O)c3cccc(C#N)c3OC[C@@H]1O2	nt	nt	nt	nt	nt	0	nt
Cc1ccc2nc(N(CCN(C)C)C(=O)c3ccc4ccccc4c3)sc2c1	0	nt	-1	10	26*	7	6
CC(=O)Nc1cccc(NC(=O)CSc2nc(C3CC3)nc3ccccc23)c1	4	-5	1	-3	15	14	nt
N#C/C(=C(/O)c1cc2ccccc2o1)c1nc2ccccc2s1	-1	2	-3	-2	-4	31	nt
COc1cccc(NC(=S)N2CCc3cc(OC)c(OC)cc3C2COc2ccc3c(C)cc(=O)oc3c2)c1 (centres undefined)	-5	-1	-1	0	65*	nt	1
O=C(NC1=NCCS1)c1cc(-c2cccc(Br)c2)nc2ccccc12	-4	1	0	-1	31*	nt	1
Cc1ccc2nc(SCC(=O)Nc3ccc4sc(C)nc4c3)c(C#N)cc2c1	2	1	-2	-2	25*	30	-5
C[C@@H]1CN([C@@H](C)CO)C(=O)c2cc(NC(=O)Nc3cccc4ccccc34)ccc2O[C@@H]1CN(C)Cc1ccc(C(=O)O)cc1	nt	nt	nt	nt	nt	-1	nt
COc1ccc(NC(=O)C2(c3ccc(NC(=O)c4ccc(C)cc4)cc3)CCCC2)cc1	-6	-2	2	11	23*	-3	0
COc1ccccc1C(=O)Nc1ccc2c(c1)OC[C@@H](C)N(C)C[C@@H](C)[C@@H](OC)CN(C)C2=O	nt	nt	nt	nt	nt	1	nt
NC1=NC[C@@H](Cc2ccc(O)cc2)N1CCc1cc(C(F)(F)F)cc(C(F)(F)F)c1	nt	0	3	1	22*	-6	8
CNc1nc(N/N=C/c2cc3c(cc2[N+](=O)[O-])OCO3)nc(Nc2ccccc2)n1	37	0	-2	15	55*	nt	6
O=C(Cn1c(O)c(/C=C2\C=Nc3ccccc32)sc1=O)N1CCOCC1	-3	1	-4	-11	-1	nt	nt
COc1ccc(-c2cc(=O)oc3c(C)c(OCC(=O)Nc4cccnc4)ccc23)cc1	-1	-1	1	7	41*	10	-6
COc1cc2c(cc1OC)-c1cc(Nc3ccc(F)cc3)nc(=O)n1CC2	6	1	-1	-5	37*	nt	3
